Measured potencies and affinities stand elsewhere.
System: Klebsiella pneumoniae
Details: Concentration 32 ug.mL-1; ASSAY_TEST Inhibition of Bacterial Growth; detection method Absorption (OD600); MEDIA CAMHB; plate type 384well; NBS; CORNING #3640; time 18 hr

Row | SMILES | Inhibition [%]
1 | Cc1ccccc1Nc1ccccc1-c1ccc([N+](=O)[O-])cc1 | -1.35
2 | O=[N+]([O-])c1ccc(-c2ccccc2N(Cc2ccccc2)c2ccccc2)cc1 | 8.4
3 | O=[N+]([O-])c1ccc(-c2c(Nc3ccccc3)ccc3ccccc23)cc1 | -5.26
4 | CN(c1ccccc1)c1ccccc1-c1ccc([N+](=O)[O-])cc1 | 13.85
5 | O=[N+]([O-])c1ccc2c3ccccc3n(-c3ccccc3)c2c1 | 5.72
6 | COc1cccc(Nc2ccccc2)c1-c1c(Cl)cc(Br)cc1Cl | 24.48
7 | COc1ccc(Nc2ccccc2-c2ccc([N+](=O)[O-])cc2)cc1 | 12.08
8 | O=[N+]([O-])c1ccc(-c2c(Nc3ccccc3)cccc2-c2ccccc2)cc1 | 6.43
9 | CC[C@@H](Nc1ccccc1-c1c(Cl)cc(Br)cc1Cl)c1ccccc1 | 20.15
10 | COc1cc([N+](=O)[O-])ccc1-c1c(Nc2ccccc2)cccc1OC | 14.15
11 | O=[N+]([O-])c1ccc(-c2ccccc2Nc2ccccc2)cc1 | -3.59
12 | Cc1cc(C)c(Nc2ccccc2-c2ccc([N+](=O)[O-])cc2)c(C)c1 | -16.56
13 | N#Cc1ccc(-c2ccccc2Nc2ccccc2)cc1 | 9.14
14 | COc1cc([N+](=O)[O-])ccc1-c1ccccc1Nc1ccccc1 | 18.46
15 | c1ccc(Nc2ccccc2-c2ncccn2)cc1 | 8.33
16 | O=[N+]([O-])c1cc(Cl)c(-c2ccccc2Nc2ccccc2)c(Cl)c1 | -1.39
17 | COc1cccc(N(C)c2cccc(OC)c2-c2ccc([N+](=O)[O-])cc2C)c1 | 4.9
18 | COc1cccc(Nc2ccccc2)c1-c1ccc([N+](=O)[O-])cc1 | -2.96
19 | Clc1cc(Br)cc(Cl)c1-c1ccccc1Nc1ccccc1 | 1.2
20 | O=[N+]([O-])c1ccc(-c2ccccc2Nc2ccccc2)cc1F | 14.23
21 | Cc1cccc(C)c1Nc1ccccc1-c1ccccc1[N+](=O)[O-] | 2.08
22 | CC(=O)c1ccc(-c2ccccc2Nc2ccccc2)cc1 | 4.21
23 | O=[N+]([O-])c1ccc(-c2ccccc2Nc2ccccc2)c(Cl)c1 | 13.74
24 | O=[N+]([O-])c1ccc(-c2ccccc2Nc2ccccc2Br)cc1 | 7.18
25 | Cc1cc([N+](=O)[O-])ccc1-c1ccccc1N(C)c1ccccc1 | -15.08
26 | O=[N+]([O-])c1ccc(-c2cccc3c2[nH]c2ccccc23)cc1 | 2.37
27 | O=[N+]([O-])c1ccc(-c2ccccc2Nc2ccccc2)cc1C(F)(F)F | 20.57
